Assay results taken from PubChem BioAssay (NCATS).
Records with an inconclusive call do not appear. The source made the active and inactive calls. The call rests on the fitted dose curve; in most records, active means well fitted curve in the direction sought with a large enough effect in the signal ratio; inconclusive means small, poorly fitted or top-dose-only effect, or effect the other way, or a change in a side signal; inactive means no such curve, though single readings can be large or run the other way; the % refers to the signal ratio.

test: Validation of Assay for Modulators of Lamin A Splicing (AID 1459); conditions: Lamin A splicing dual RFP/GFP fluorescence reporter; series mostly up to 9.22 µM;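 further: cells exposed to compound for two days before reading; ratio rise marks activators and ratio drop marks inhibitors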
Summary of the method: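 Splicing correction read as GFP (500-530 nm) over DsRed2 (575-640 nm) object intensity after 48 h compound exposure of reporter HeLa S3 clones (600 cells/well, 2% FBS medium); ancitabine and cycloheximide titrations, 0.5% DMSO as vehicle.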

| Structure (SMILES) | outcome |
| --- | --- |
| OC1CCCCC1N1CCC(c2ccccc2)CC1 (configuration not stated) | inactive |
| CN(C(=O)Cc1ccc(Cl)c(Cl)c1)C(CN1CCCC1)c1cccc(OCC(=O)O)c1 (configuration not stated) | inactive |
| CC(N)Cc1c[nH]c2ccc(OCc3cccs3)cc12 (configuration not stated) | inactive |
| COc1ccc2c(c1)[C@@]13CCCC[C@H]1[C@@H](C2)NCC3 | inactive |
| NCC(CP(=O)(O)O)c1ccc(Cl)cc1 (configuration not stated) | inactive |
| Ic1ccccc1CNC1C2CCN(CC2)C1C(c1ccccc1)c1ccccc1 (configuration not stated) | inactive |
| C[N+]1(C)CCOC(O)(c2ccc(-c3ccc(C4(O)C[N+](C)(C)CCO4)cc3)cc2)C1 (configuration not stated) | inactive |
| CC(N)[C@H](O)c1ccc(O)c(O)c1 (some centres not stated) | inactive |
| COc1ccc(CNC(=O)/C=C/c2ccc3[nH]cc(CCN(C)C)c3c2)cc1 | inactive |
| Oc1ccc2c3c1O[C@H]1c4oc5ccccc5c4C[C@@]4(O)C(C2)N(CC2CC2)CCC314 (some centres not stated) | inactive |
| Cc1o[nH]c(=O)c1CC(N)C(=O)O (configuration not stated) | inactive |
| CN1C2CCC1CC(OC(c1ccccc1)c1ccccc1N)C2 (configuration not stated) | inactive |
